The source of these data is PubChem BioAssay (NCI).

About 83,000 compounds went through this panel and 20% of them were active in at least one assay; those are over-represented in the sample as a whole.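 Negative percent growth values reflect cell death: -40 means 40% of the cells present at the start died, and -100 means all died.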 Active and inactive are the calls of the source. Rule for the calls: active = growth percent below 10; inactive = the rest.

The first assay deals with PC-3 prostate. The assay can be described thus: NCI-60 one-dose screen, 48 h (100 = growth as untreated, 0 = no growth, -100 = all killed). To be noted: 10 µM unless noted.
As for `O=C(CSc1nc2ccc([N+](=O)[O-])cc2[nH]1)Nc1ccc([N+](=O)[O-])cc1`, the growth is 12.7% (inactive).

With `CC(C)(Sc1cc(C(C)(C)C)c(OC(=O)CCCC(=O)O)c(C(C)(C)C)c1)Sc1cc(C(C)(C)C)c(OC(=O)CCCC(=O)O)c(C(C)(C)C)c1`, the growth is 36.2% (inactive).

With `O=C(N(c1ccccc1)c1ccccc1)n1cc(I)c2nc(Cl)nc(Cl)c21`, the growth is 32.1% (inactive).

On to `NC(=O)CSc1oc(-c2ccccc2)nc1S(=O)(=O)c1ccc(Br)cc1`, for which the growth is 77.9% (inactive).

Turning to `COc1ccc(/C=C/C(=O)c2cc3c(N)c(C(=O)Nc4cccc5ccccc45)sc3nc2C)cc1`, the growth was 75.6% (inactive).

As for `Nc1ncnc2c1c(-c1cccc(Cl)c1)nn2CC(=O)N1CCOCC1`, the growth was 96.6% (inactive).

Regarding `CC(=O)O[C@H]1CC2CCC3C(CC[C@@]4(C)C3C[C@H]([N+]3(C)CCCCC3)[C@@H]4OC(C)=O)[C@@]2(C)C[C@@H]1N1CCCCC1` (stereo partly drawn), the growth was 92.8% (inactive).

As to `c1ccc(Cn2cc3c(c2)-c2oncc2CC3)cc1`, the growth is 31.9% (inactive).

In a further assay the test system is SK-MEL-5 melanoma. The assay is described as above. To be noted: 10 µM unless noted.
With `O=C1C(Cl)=C(NCCCCCCNC2=C(Cl)C(=O)c3ccccc3C2=O)C(=O)c2ccccc21`, the growth is 53.2% (inactive).

In the case of `CCCC/C=C/[C@@H]1C[C@H]1CCO`, the growth is 99.3% (inactive).

As to `C=C(C)[C@@H]1CC[C@]2(CO)CC[C@]3(C)[C@H](CC[C@@H]4[C@@]5(C)CC[C@H](NCO)C(C)(C)[C@@H]5CC[C@]43C)[C@@H]12`, the growth was -90.1% (active).

As for `Cc1cccc(/C=C/c2c(C(=O)/C=C/c3ccccc3)c(C)nc3ccccc23)c1`, the growth is -58.1% (active).

With `Cc1ccc(-c2nc(N3CCCNCC3)c3oc(-c4ccc(C)cc4)nc3n2)cc1`, the growth was 88.1% (inactive).

On to `Cc1sc2nc(NCCc3c[nH]c4ccc(Cl)cc34)[nH]c(=O)c2c1C`, for which the growth was 50.4% (inactive).

As to `COc1ccc(OC)c(Nc2nnc(-c3ccc(O)c(OC)c3)o2)c1`, the growth is 71.6% (inactive).

`COc1ccccc1NC(=O)N=Nc1c(O)[nH]c2ccccc12`: the growth is 94.1% (inactive).

Take `Nc1nc2ccccc2c2c1S(=O)(=O)c1ccc(Cl)cc1C2=O`: the growth was 28.5% (inactive).

Regarding `Nc1n[nH]c2cccc(C#Cc3cccc(C(=O)Nc4cc(C(F)(F)F)cc(C(F)(F)F)c4)c3)c12`, the growth is 73% (inactive).

Turning to `CS(=O)(=O)Nc1cc(-c2ccc3ncnc(Nc4ccc5c(cnn5Cc5ccc(F)cc5)c4)c3c2)cnc1Cl`, the growth is 13.9% (inactive).

On to `Fc1cc2c(cc1Cl)N(c1ncnc3ccc(-c4ccc5n[nH]nc5c4)cc13)CC2`, for which the growth was 91.2% (inactive).

In the case of `CCN1C(=S)N(c2ccccc2)C2NC(=S)N(/N=C/C=C/c3ccccc3OC)C21` (stereo not drawn), the growth was 14.1% (inactive).

In the case of `O=c1c2cccc3c(N4CCCC4)ccc(c32)c2nc3ccccc3n12`, the growth was 64.5% (inactive).

Regarding `OB1OCc2cc(/C=C/c3cccc(C(F)(F)F)c3)ccc21`, the growth was -14.1% (active).

As to `O=C(/C=C/c1ccccc1)Nc1ncc(Cc2ccccc2Cl)s1`, the growth was 34.3% (inactive).

For `CN(C)CCNC(=O)c1ccc(-c2nc3ccc4[nH]ncc4c3c3c2C2CCC3C2)cc1` (stereo not drawn), the growth was 16.4% (inactive).

Consider `COC12C=C/C(=C(/C(=O)OCc3ccncc3)C(=O)CCCCCCCCC3(OC)C=C/C(=C(/C(=O)OCc4ccncc4)C(=O)CCCCCCCC1)O3)O2`, for which the growth was -84.5% (active).

For `O=C(/C=C/c1cccc(Cl)c1)c1cccc(OCCCOc2cccc(C(=O)/C=C/c3cccc(Cl)c3)c2)c1`, the growth was 100% (inactive).

Consider `CCn1c(SCC(=O)N/N=C(\C)c2ccc(Cl)cc2)nc2c1c(=O)n(C)c(=O)n2C`, for which the growth is 99.3% (inactive).

As to `Cc1ccc(C[P+](c2ccccc2)(c2ccccc2)c2ccccc2)cc1`, the growth was -66.3% (active).

For `Clc1ccc2c(NC3CCC(N4CCOCC4)CC3)ccnc2c1` (stereo not drawn), the growth is 53.4% (inactive).

As to `Cc1ccc(C2=Nc3c(N)ncnc3NC(c3cccc(Nc4ccnc5cc(C(F)(F)F)ccc45)c3)C2)cc1` (stereo not drawn), the growth was 12.1% (inactive).

For `COc1ccc(-c2noc(C(=O)O)c2-c2cc(OC)c(OC)c(OC)c2)cc1`, the growth was 13% (inactive).

Take `CCOC(=O)c1nn(-c2ccc(S(N)(=O)=O)cc2)c2nc(C)cc(=O)n12`: the growth was 106% (inactive).

For `CCSC(SCC)c1ccc(Cl)cc1`, the growth was 110% (inactive).

Take `CSc1nc2ccccc2cc1/C=C1/C=C(c2ccccc2)NC1=O`: the growth is 82.3% (inactive).

In the case of `COC1/C=C/OC2(C)Oc3c(C)c(O)c4c(O)c(c(/C=N/Nc5ccc([N+](=O)[O-])cc5[N+](=O)[O-])c(O)c4c3C2=O)NC(=O)C(C)=C/C=C/C(C)C(O)C(C)C(O)C(C)C(OC(C)=O)C1C` (stereo not drawn), the growth was 29.7% (inactive).

Take `O=C1C(Cl)=C(Nc2ccc(S(=O)(=O)N3CCOCC3)cc2)C(=O)c2ccccc21`: the growth is 86.8% (inactive).

Consider `c1csc(-c2ccc(CNc3c4ccccc4nc4ccccc34)cc2)c1`, for which the growth was -90.7% (active).

In the case of `Nc1ncc(-c2ccc3ncnc(Nc4cccc(Cl)c4)c3c2)cn1`, the growth was 64.8% (inactive).

As to `CCOC(=O)C#Cc1c(C(=O)OCC)nnn1Cc1ccc([N+](=O)[O-])cc1`, the growth is 93.2% (inactive).

As for `O=C(CSc1nc2ccc([N+](=O)[O-])cc2[nH]1)Nc1ccc([N+](=O)[O-])cc1`, the growth was -12.7% (active).

`CC(C)(Sc1cc(C(C)(C)C)c(OC(=O)CCCC(=O)O)c(C(C)(C)C)c1)Sc1cc(C(C)(C)C)c(OC(=O)CCCC(=O)O)c(C(C)(C)C)c1`: the growth was -3.74% (active).

`O=C(N(c1ccccc1)c1ccccc1)n1cc(I)c2nc(Cl)nc(Cl)c21`: the growth was 63.9% (inactive).

Regarding `NC(=O)CSc1oc(-c2ccccc2)nc1S(=O)(=O)c1ccc(Br)cc1`, the growth is 55.7% (inactive).

On to `COc1ccc(/C=C/C(=O)c2cc3c(N)c(C(=O)Nc4cccc5ccccc45)sc3nc2C)cc1`, for which the growth was 68.9% (inactive).

As to `Nc1ncnc2c1c(-c1cccc(Cl)c1)nn2CC(=O)N1CCOCC1`, the growth was 101% (inactive).

With `CC(=O)O[C@H]1CC2CCC3C(CC[C@@]4(C)C3C[C@H]([N+]3(C)CCCCC3)[C@@H]4OC(C)=O)[C@@]2(C)C[C@@H]1N1CCCCC1` (stereo partly drawn), the growth was 112% (inactive).

Take `c1ccc(Cn2cc3c(c2)-c2oncc2CC3)cc1`: the growth is 39.3% (inactive).
